Measurements from the supplement of paper PMC10981050.
“And” between values parts separate entries of the source, which are not always exact repeats. Equal entries are not always repeated. Structures can show the parent of a compound that is named as a salt.

Legend:
Experiment in all cases: cell viability relative to vehicle control; higher = less cytotoxic
Conditions in all cases: 10 µM
[1] = system: K562
In short: (§1)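 Mutant clones made by CRISPR editing and their isogenic wild-type counterparts, from four leukaemia lines, were exposed to a single 10 µM dose of each library compound for 48 h. The supernatant was then removed and CellTiter-Glo luminescence was read. Viability was reported as percent of the on-plate vehicle control.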

[2] = system: MARIMO
In short: as §1

[3] = system: MOLM14
In short: as §1

[4] = system: OCI-AML2
In short: as §1

Structure (SMILES) | cell viability ([1]; SRSF2 genotype: SRSF2 P95H/wt) | cell viability ([1]; SRSF2 genotype: SRSF2 wt/wt) | cell viability ([2]; SRSF2 genotype: SRSF2 P95H/wt) | cell viability ([2]; SRSF2 genotype: SRSF2 wt/wt) | cell viability ([3]; SRSF2 genotype: SRSF2 P95H/wt) | cell viability ([3]; SRSF2 genotype: SRSF2 wt/wt) | cell viability ([4]; SRSF2 genotype: P95H/wt) | cell viability ([4]; SRSF2 genotype: wt/wt)
C[C@H]1COC2(CCN(c3nc(=O)c4cc(C(F)(F)F)cc([N+](=O)[O-])c4s3)CC2)O1 (racemic) [BTZ043 racemate] | 88.3% and 84.3% | 84.1% | 82.4% | 86.7% | 87% | 85.3% | 91.7% | 86.9%
O=C(O)C(=O)O.[NH-]C1CCCCC1[NH-].[Pt+2] (centres undefined) [Oxaliplatin (Eloxatin)] | – | 72.8% | 22% | 62% | 56.1% | 48.2% | 23.8% | 62.9%
O=C(CCCCCCNC(=O)c1cnc(N(c2ccccc2)c2ccccc2Cl)nc1)NO [Citarinostat (ACY-241)] | – | 47.4% | 8.12% | 20.9% | 2.1% | 1.84% | 0.7% | 1.25%
NC(=O)c1cccc(-c2cc(Nc3ccc(OC(F)(F)F)cc3)ncn2)c1 | – | 26.8% | 70.1% | 58.7% | 102% | 102% | 43.7% | 55.3%
C[C@@]12C[C@@]3(O)O[C@@H](O1)[C@]1(COC(=O)c4ccccc4)[C@H]3C[C@@]12O[C@@H]1O[C@H](CO)[C@@H](O)[C@H](O)[C@H]1O [Paeoniflorin] | 100% and 109% | 102% | 101% | 101% | 107% | 111% | 112% | 97.3%
CN1C(C(=O)Nc2ccccn2)=C(O)c2ccccc2S1(=O)=O [Piroxicam (Feldene)] | 99.5% and 103% | 100% | 97.3% | 106% | 97.6% | 105% | 104% | 105%
CCn1cc(C(=O)O)c(=O)c2c(N)c(F)c(NC3CCCCC3)cc21 | – | 80.6% | 94.2% | 125% | 106% | 117% | 120% | 136%
O=C(O)C[C@H](O)C[C@H](O)/C=C/c1c(C2CC2)nc2ccccc2c1-c1ccc(F)cc1 [Pitavastatin calcium (Livalo)] | 37.4% and 50.7% | 34.6% | 25.3% | 34.4% | 32.9% | 48.4% | 1.41% | 4.89%
C[C@@H](NC(=O)c1ncnc(N)c1Cl)c1ncc(C(=O)Nc2cc(C(F)(F)F)c(Cl)cn2)s1 | – | 51.4% | 54.7% | 58.1% | 86.1% | 95.3% | 66.9% | 69.8%
O=C(/C=C/c1ccc(O)c(O)c1/C=C/c1ccc(O)c(O)c1)O[C@H](Cc1ccc(O)c(O)c1)C(=O)O [Salvianolic acid A] | – | 70.5% | 86.4% | 94.7% | 73.7% | 62.1% | 98.2% | 95%
CC(C)=CCC[C@](C)(O[C@@H]1O[C@H](CO[C@@H]2OC[C@@H](O)[C@H](O)[C@H]2O)[C@@H](O)[C@H](O)[C@H]1O)[C@H]1CC[C@]2(C)[C@@H]1[C@H](O)C[C@@H]1[C@@]3(C)CC[C@H](O[C@@H]4O[C@H](CO)[C@@H](O)[C@H](O)[C@H]4O[C@@H]4O[C@H](CO)[C@@H](O)[C@H](O)[C@H]4O)C(C)(C)[C@@H]3CC[C@]12C [Ginsenoside Rb3] | 101% and 96.7% | 108% | 103% | 103% | 109% | 102% | 101% | 101%
Cc1cc(Nc2ncnc3ccc(NC4=NC(C)(C)CO4)cc23)ccc1Oc1ccn2ncnc2c1 | 87.4% and 89.8% | 91.5% | 82.5% | 102% | 88.2% | 97.2% | 64.9% | 73.7%
CCN(C)S(=O)(=O)Nc1ccc(F)c(C(=O)c2c[nH]c3ncc(-c4cnc(C5CC5)nc4)cc23)c1F | – | 59.2% | 83.6% | 87.5% | 79.3% | 92.7% | 91.5% | 84.7%
CC(C)(C)c1ccc(S(=O)(=O)NCc2ccc(C(=O)Nc3cccnc3)cc2)cc1 | 31.8% and 20.2% | 26.6% | 20.9% | 32.5% | 9.88% | 1.9% | 5.52% | 5.41%
CCC(C)n1ncn(-c2ccc(N3CCN(c4ccc(OCC5COC(Cn6cncn6)(c6ccc(Cl)cc6Cl)O5)cc4)CC3)cc2)c1=O (centres undefined) [Itraconazole (Sporanox)] | 76.7% and 94.4% | 83.1% | 49.6% | 55% | 71.1% | 96.7% | 50.8% | 55.4%
CN1CCN(CCOc2cc(OC3CCOCC3)c3c(Nc4c(Cl)ccc5c4OCO5)ncnc3c2)CC1 [Saracatinib (AZD0530)] | 7.73% and 16.1% | 9.65% | 97.1% | 107% | 50.3% | 55.9% | 73.4% | 63.4%
CCOC(=O)[C@H](CCc1ccccc1)N[C@@H](C)C(=O)N1Cc2cc(OC)c(OC)cc2C[C@H]1C(=O)O [Moexipril HCl] | 93.9% and 103% | 104% | 110% | 105% | 106% | 109% | 104% | 95.9%

Structure (SMILES) | cell viability ([1]; SRSF2 genotype: SRSF2 P95H/wt) | cell viability ([1]; SRSF2 genotype: SRSF2 wt/wt) | cell viability ([2]; SRSF2 genotype: SRSF2 P95H/wt) | cell viability ([2]; SRSF2 genotype: SRSF2 wt/wt) | cell viability ([3]; SRSF2 genotype: SRSF2 P95H/wt) | cell viability ([3]; SRSF2 genotype: SRSF2 wt/wt) | cell viability ([4]; SRSF2 genotype: P95H/wt) | cell viability ([4]; SRSF2 genotype: wt/wt)
COc1cc2nccc(Oc3ccc(NC(=O)Nc4ccc(F)cc4F)c(F)c3)c2cc1OC | – | 93.5% | 109% | 112% | 25.1% | 19.4% | 40.2% | 51.5%
CC(C)(C(=O)O)c1ccc(C(O)CCCN2CCC(C(O)(c3ccccc3)c3ccccc3)CC2)cc1 (centres undefined) [Fexofenadine HCl] | 99.1% and 98.7% | 101% | 95.9% | 103% | 100% | 101% | 94.1% | 110%
C[C@@H](c1ccc2nccn2c1)n1nnc2ncc(-c3cnn(C)c3)nc21 [Savolitinib(AZD6094, HMPL-504)] | 94.1% and 97.5% | 104% | 94.3% | 91% | 96.6% | 97.2% | 90.3% | 96.5%
Nc1ccc(-c2ccc3ncc4ccc(=O)n(-c5cccc(C(F)(F)F)c5)c4c3c2)cn1 [Torin 2] | 13.4% and 21.3% | 16.9% | 16.5% | 20.9% | 1.07% | 2.53% | 1.62% | 7.04%
CCCOc1ccc(CCc2nc3cc(-c4c(C)noc4C)ccc3n2CCN2CCOCC2)cc1 | 81.1% and 91% | 84.9% | 80.3% | 76.7% | 60.3% | 65% | 59.1% | 73.5%
CC(=O)Oc1cc(C)c(OC(C)=O)c2ccccc12 [Menadiol Diacetate] | – | 95.2% | 49.6% | 53.5% | 15.3% | 7.05% | 5.63% | 11.2%
Cc1ccc(Nc2c(F)cccc2Cl)c(CC(=O)O)c1 [Lumiracoxib (COX-189)] | 96% and 98.3% | 96.3% | 98.9% | 96% | 100% | 93.4% | 109% | 101%
O=Cc1ccc(O)c(O)c1 [3,4-Dihydroxybenzaldehyde] | 95.8% and 92.8% | 93.7% | 77.4% | 91.9% | 91.3% | 99.4% | 88.9% | 92.4%
CC#Cc1cncc(-c2ccc3c(c2)C2(N=C(C)C(N)=N2)C2(CCC(OC)CC2)C3)c1 (centres undefined) | 108% and 98.5% | 107% | 100% | 103% | 98% | 98.9% | 88.8% | 93.1%
COc1cc2nc(N3CCN(C(=O)C4COc5ccccc5O4)CC3)nc(N)c2cc1OC (centres undefined) [Doxazosin mesylate] | 94.7% and 100% | 95.9% | 105% | 101% | 92.2% | 105% | 92.7% | 96.5%
CCCCCCCC(=O)N[C@H](CN1CCCC1)[C@H](O)c1ccc2c(c1)OCCO2 [Eliglustat (Tartrate)] | 95.2% and 103% | 99.4% | 91.1% | 89.7% | 90% | 99.9% | 94% | 97.1%
CC(C)(C)NC(=O)N[C@H](C(=O)N1C[C@H]2[C@@H]([C@H]1C(=O)NC(CC1CCC1)C(=O)C(N)=O)C2(C)C)C(C)(C)C (some centres undefined) [Boceprevir] | 85.6% and 87.6% | 84.2% | 71.3% | 73.2% | 91.1% | 84.3% | 84% | 88.9%
O=C(Cc1cccc(OC(F)(F)F)c1)Nc1ccc(CCCCc2nnc(NC(=O)Cc3ccccn3)s2)nn1 | – | 58.5% | 23.7% | 21.2% | 44.3% | 53.4% | 20.1% | 24.8%
COc1ccnc(C[S+]([O-])c2nc3cc(OC(F)F)ccc3[nH]2)c1OC (centres undefined) [Pantoprazole (Protonix)] | 103% and 104% | 102% | 109% | 103% | 115% | 112% | 113% | 96.5%
CCS(=O)(=O)N1CCN(c2ccc(Nc3ncc(C(N)=O)c(NC4CC4)n3)cc2)CC1 | – | 63.2% | 65.2% | 63.1% | 7.8% | 8.15% | 12.1% | 15.5%
O=C(NC1CCNCC1)c1n[nH]cc1NC(=O)c1c(Cl)cccc1Cl | – | 26.4% and 27.1% | 13.2% and 15.4% | 6.7% and 6.57% | 3.09% and 4.11% | 0.56% and 0.84% | 5.65% and 5.71% | 17.9% and 18%
CNC(=O)c1ccccc1Oc1nc(Nc2cc(OC)c(OC)c(OC)c2)ncc1Br | – | 90.6% | 52.5% | 55.3% | 8.58% | 5.16% | 11.6% | 19%
